# Measured values taken from PubChem BioAssay (Tox21).
# Where “and” joins values, the source holds several entries; their conditions need not be identical. Equal values may be shown once. Results filed as inconclusive are left out. A call without a number means that no potency is given here. A structure can be active in one record and inactive in another. Calls of active or inactive are those of the source. The call rests on the fitted dose curve; in most records, active means well fitted curve in the direction sought with a large enough effect in the repeat runs; inconclusive means weak or mixed curves; inactive means no such curve, though single readings can be large; an effect the other way counts as inactive or inconclusive.
# Experiments:
# [1] = target: Voltage-gated inwardly rectifying potassium channel KCNH2 (Homo sapiens) (UniProt Q12809); assay: Human Ether-a-go-go-Related Gene (hERG) channel small molecule antagonists: fluorescence cell-based qHTS assay (AID 1671200); conditions: hERG-U2OS cells, FluxOR thallium flux fluorescence; series mostly up to 76.8 µM;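 on activity change, negative = inhibition: hERG-expressing U2OS cells given a thallium stimulus after FluxOR II dye loading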
# Sequence of Voltage-gated inwardly rectifying potassium channel KCNH2 (Homo sapiens) (Q12809 whole entry, looked up): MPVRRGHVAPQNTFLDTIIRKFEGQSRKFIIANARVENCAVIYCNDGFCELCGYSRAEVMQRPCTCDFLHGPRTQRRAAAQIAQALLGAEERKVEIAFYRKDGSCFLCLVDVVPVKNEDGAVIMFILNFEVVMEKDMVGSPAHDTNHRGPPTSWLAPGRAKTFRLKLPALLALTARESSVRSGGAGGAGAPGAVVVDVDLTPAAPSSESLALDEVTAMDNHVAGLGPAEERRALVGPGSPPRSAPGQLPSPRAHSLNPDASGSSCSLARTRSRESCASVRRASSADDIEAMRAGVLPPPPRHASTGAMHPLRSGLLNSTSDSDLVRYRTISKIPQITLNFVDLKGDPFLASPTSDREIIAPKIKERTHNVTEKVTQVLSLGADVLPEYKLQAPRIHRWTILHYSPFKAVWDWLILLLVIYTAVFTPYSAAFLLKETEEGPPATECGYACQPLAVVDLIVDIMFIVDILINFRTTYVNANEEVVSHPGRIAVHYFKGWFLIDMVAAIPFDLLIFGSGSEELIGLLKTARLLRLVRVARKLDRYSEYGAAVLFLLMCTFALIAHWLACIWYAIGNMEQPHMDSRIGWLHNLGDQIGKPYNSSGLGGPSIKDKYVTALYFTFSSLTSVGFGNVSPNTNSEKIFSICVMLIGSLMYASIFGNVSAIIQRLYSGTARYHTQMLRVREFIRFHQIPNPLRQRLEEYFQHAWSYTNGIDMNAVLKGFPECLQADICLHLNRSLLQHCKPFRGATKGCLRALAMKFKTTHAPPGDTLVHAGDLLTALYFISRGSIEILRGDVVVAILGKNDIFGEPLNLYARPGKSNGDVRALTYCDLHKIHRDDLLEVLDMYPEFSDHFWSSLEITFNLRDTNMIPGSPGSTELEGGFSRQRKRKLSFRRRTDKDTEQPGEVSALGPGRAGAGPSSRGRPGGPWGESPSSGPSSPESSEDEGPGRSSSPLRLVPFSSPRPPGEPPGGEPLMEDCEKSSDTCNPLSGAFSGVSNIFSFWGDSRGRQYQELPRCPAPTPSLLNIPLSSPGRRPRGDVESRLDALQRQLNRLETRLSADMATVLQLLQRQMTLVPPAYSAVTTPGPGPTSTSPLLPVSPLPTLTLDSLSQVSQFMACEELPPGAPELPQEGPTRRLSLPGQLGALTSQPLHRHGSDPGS
# How it was run: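 Kinetic two-minute fluorescence traces, sampled at 1 s, were collected following thallium stimulus of U2OS cells (1000 per well) that had been cultured overnight at 37 C and loaded with FluxOR II.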
# [2] = target: Cytochrome P450 2C9 (Homo sapiens) (UniProt P11712); assay: Cytochrome P450 Family 2 Subfamily C Member 9 (CYP2C9) small molecule antagonists: luciferase reporter qHTS assay (AID 1671198); conditions: P450-Glo CYP2C9 enzyme assay, luciferin luminescence; series mostly up to 115 µM
# Sequence of Cytochrome P450 2C9 (Homo sapiens) (P11712 whole entry, looked up): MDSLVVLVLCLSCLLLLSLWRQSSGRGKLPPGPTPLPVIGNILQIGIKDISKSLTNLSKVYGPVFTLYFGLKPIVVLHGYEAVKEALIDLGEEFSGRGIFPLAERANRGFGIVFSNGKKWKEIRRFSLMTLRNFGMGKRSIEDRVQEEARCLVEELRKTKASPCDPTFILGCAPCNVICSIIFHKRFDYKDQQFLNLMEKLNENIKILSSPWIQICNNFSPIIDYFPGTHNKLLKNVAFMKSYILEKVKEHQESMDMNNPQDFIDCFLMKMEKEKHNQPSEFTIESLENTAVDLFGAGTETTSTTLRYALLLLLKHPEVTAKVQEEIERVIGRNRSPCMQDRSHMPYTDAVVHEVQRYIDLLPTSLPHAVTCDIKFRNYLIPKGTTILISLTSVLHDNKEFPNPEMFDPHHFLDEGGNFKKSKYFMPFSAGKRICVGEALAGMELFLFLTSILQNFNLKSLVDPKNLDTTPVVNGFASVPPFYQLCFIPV
# How it was run: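 CYP2C9 activity was measured with a P450-Glo proluciferin substrate. Enzyme–substrate mix was held with compound for 10 min at room temperature, then NADPH regeneration solution was added for 1 h at 37C. Luciferin product was read as luminescence.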
# [3] = target: Cytochrome P450 1A2 (Homo sapiens) (UniProt P05177); assay: Cytochrome P450 Family 1 Subfamily A Member 2 (CYP1A2) small molecule antagonists: luciferase reporter qHTS assay (AID 1671199); conditions: P450-Glo CYP1A2 enzyme, luciferin luminescence, 1 h; series mostly up to 115 µM
# Sequence of Cytochrome P450 1A2 (Homo sapiens) (P05177 whole entry, looked up): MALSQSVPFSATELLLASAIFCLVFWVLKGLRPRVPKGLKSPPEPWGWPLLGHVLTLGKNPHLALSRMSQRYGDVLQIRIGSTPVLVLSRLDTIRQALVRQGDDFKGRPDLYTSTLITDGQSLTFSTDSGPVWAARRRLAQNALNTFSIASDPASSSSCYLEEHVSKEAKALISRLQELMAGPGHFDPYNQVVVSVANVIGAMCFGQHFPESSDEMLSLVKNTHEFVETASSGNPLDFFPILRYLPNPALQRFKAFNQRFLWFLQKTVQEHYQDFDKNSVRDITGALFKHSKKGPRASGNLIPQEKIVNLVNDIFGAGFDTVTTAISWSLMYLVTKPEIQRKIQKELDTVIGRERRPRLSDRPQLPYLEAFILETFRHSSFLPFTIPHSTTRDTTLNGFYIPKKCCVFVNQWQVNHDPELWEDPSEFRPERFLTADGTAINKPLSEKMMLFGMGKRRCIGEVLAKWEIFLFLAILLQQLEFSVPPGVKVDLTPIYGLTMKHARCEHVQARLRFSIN
# How it was run: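 Signal from luciferin formed by CYP1A2 from a proluciferin substrate is read as luminescence, expressed in relative luminescence units. Compounds sit with enzyme 10 min, NADPH-driven reaction runs 1 h, all at room temperature.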
# [4] = target: Cytochrome P450 3A4 (Homo sapiens) (UniProt P08684); assay: Cytochrome P450 Family 3 Subfamily A Member 4 (CYP3A4) small molecule antagonists: luciferase reporter qHTS assay (AID 1671201); conditions: P450-Glo CYP3A4 enzyme, luciferin luminescence, 1 h; series mostly up to 115 µM
# Sequence of Cytochrome P450 3A4 (Homo sapiens) (P08684 whole entry, looked up): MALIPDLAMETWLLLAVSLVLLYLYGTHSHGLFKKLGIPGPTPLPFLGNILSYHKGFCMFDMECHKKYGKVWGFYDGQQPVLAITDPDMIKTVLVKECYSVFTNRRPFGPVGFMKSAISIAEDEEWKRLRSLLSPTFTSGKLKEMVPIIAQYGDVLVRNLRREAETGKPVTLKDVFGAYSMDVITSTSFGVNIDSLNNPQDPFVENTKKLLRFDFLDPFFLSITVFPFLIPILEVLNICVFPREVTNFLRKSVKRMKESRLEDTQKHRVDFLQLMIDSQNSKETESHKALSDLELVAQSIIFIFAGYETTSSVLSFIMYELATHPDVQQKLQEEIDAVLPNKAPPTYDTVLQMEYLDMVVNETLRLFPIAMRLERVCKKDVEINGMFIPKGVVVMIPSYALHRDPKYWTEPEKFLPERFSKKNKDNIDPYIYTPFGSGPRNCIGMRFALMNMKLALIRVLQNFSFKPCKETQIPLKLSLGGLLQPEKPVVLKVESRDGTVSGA
# How it was run: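 Proluciferin-to-luciferin conversion by CYP3A4, NADPH-regenerated, 1 h RT; luminescence read as RLU. Ketoconazole as control.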
# Further: nearly all actives have a fitted effect of over 50% in size.
# Potency means the concentration at half of the fitted maximal effect.
smiles,measurement,setting,value
NCCNCCNCCN,Potency,[1],inactive
O=C1OC(=O)c2c(Cl)c(Cl)c(Cl)c(Cl)c21,Potency,[2],inactive
same,Potency,[3],inactive
same,Potency,[1],inactive
same,Potency,[4],inactive
CC(=O)OC(C)(C)C1CC=C(C)CC1 (centres undefined),Potency,[2],39.9 µM (active)
same,Potency,[3],inactive
same,Potency,[1],inactive
same,Potency,[4],inactive and 31.7 µM (active)
CC(COCC(C)OC(=O)c1ccccc1)OC(=O)c1ccccc1 (centres undefined),Potency,[2],6.28 µM (active) and 5.64 µM (active)
same,Potency,[3],9.95 µM (active) and 6.33 µM (active)
same,Potency,[4],inactive
Nc1cccc(N)n1,Potency,[3],inactive
same,Potency,[1],inactive
OCCOCCOCCOCCOCCO,Potency,[1],inactive
CC(=O)OC[C@H]1O[C@@](COC(C)=O)(O[C@H]2O[C@H](COC(C)=O)[C@@H](OC(C)=O)[C@H](OC(C)=O)[C@H]2OC(C)=O)[C@@H](OC(C)=O)[C@@H]1OC(C)=O,Potency,[3],inactive
same,Potency,[1],inactive
COc1ccccc1[N+](=O)[O-],Potency,[2],inactive
same,Potency,[1],inactive
Clc1cccc(Cl)c1NC1=NCCN1,Potency,[1],inactive
NC1CCCCC1N (centres undefined),Potency,[1],inactive
C=C(C)CC(C)(C)C,Potency,[2],inactive
same,Potency,[3],inactive
same,Potency,[1],inactive
same,Potency,[4],inactive
C=C(CC(=O)O)C(=O)O,Potency,[1],inactive
C=C1C[C@]23C[C@@]1(O)CC[C@H]2[C@@]12C=C[C@H](O)[C@@](C)(C(=O)O1)[C@H]2[C@@H]3C(=O)O,Potency,[1],inactive
CC(C)(CO)CO,Potency,[2],inactive
same,Potency,[1],inactive
O=C(Cl)c1ccc(C(=O)Cl)cc1,Potency,[2],inactive
same,Potency,[3],inactive and 63.3 µM (active)
same,Potency,[1],inactive
same,Potency,[4],inactive
OCC(O)CS (centres undefined),Potency,[2],inactive
same,Potency,[3],inactive
same,Potency,[1],inactive
same,Potency,[4],inactive
O=C(O)Cc1c[nH]c2ccccc12,Potency,[2],31.7 µM (active) and inactive
same,Potency,[3],inactive
same,Potency,[1],inactive
same,Potency,[4],inactive
Cc1ccccc1Cl,Potency,[3],inactive
same,Potency,[1],inactive
same,Potency,[4],inactive
CCn1cc(C(=O)O)c(=O)c2cc3c(cc21)OCO3,"activity change, negative = inhibition",[2],4.54% [at 23.6 µM] (inactive)
same,Potency,[1],inactive
COc1ccc([C@@H]2CC(=O)c3c(O)cc(O[C@@H]4O[C@H](CO[C@@H]5O[C@@H](C)[C@H](O)[C@@H](O)[C@H]5O)[C@@H](O)[C@H](O)[C@H]4O)cc3O2)cc1OC,Potency,[3],inactive
same,Potency,[1],inactive
same,Potency,[4],inactive and 21.7 µM (active)
O=c1c(O)c(-c2ccc(O)c(O)c2)oc2cc(O)cc(O)c12,Potency,[1],inactive
OC1CCCCC1,Potency,[2],inactive
same,Potency,[3],inactive
same,Potency,[1],inactive
same,Potency,[4],inactive
N[C@@H](Cc1cc(I)c(Oc2ccc(O)c(I)c2)c(I)c1)C(=O)O,Potency,[1],inactive
CCCCCCCCO,Potency,[2],inactive
same,Potency,[3],37.1 µM (active)
same,Potency,[1],inactive
same,Potency,[4],inactive
CCN(CC)CCNC(=O)c1ccc(N)cc1,Potency,[1],inactive
CCc1cccc(O)c1,Potency,[2],inactive
same,Potency,[1],inactive
Nc1nc(N)c2nc(-c3ccccc3)c(N)nc2n1,Potency,[3],36 µM (active) and 31.7 µM (active) and 24.5 µM (active)
same,Potency,[1],inactive
CC[N+](CC)(CC(=O)Nc1c(C)cccc1C)Cc1ccccc1,Potency,[3],inactive
same,Potency,[1],24.5 µM (active) and inactive
O=C1C(N(CO)C(=O)NCO)N(CO)C(=O)N1CO (centres undefined),Potency,[2],inactive
same,Potency,[3],inactive
same,Potency,[1],inactive
same,Potency,[4],inactive
CCCN(CCC)C(=O)SCC,Potency,[2],inactive
same,Potency,[3],inactive
same,Potency,[1],inactive
same,Potency,[4],inactive
